In the library only some 2.9% were active in any assay of this set; here they are far more common.
ALOX12 inh: ALOX12 (human) lipoxygenase inhibition. purified 12hLO, xylenol orange hydroperoxide absorbance. Potency, µM (doses to about 108 µM), for the others: top-dose activity change, negative = inhibition, most hits filed as inhibitors. hit rate 1.1% among 580,000; also: potency is read from the fitted curve at half-maximal effect; % is scaled to controls: 0 for no effect and ±100 for the full control effect
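Purified human 12hLO (150 nM final) in 25 mM Hepes, 0.01% Triton X-100, pH 7.0 was preincubated 15 min at room temperature with compound. Then 40 uM arachidonic acid was added, 30 min. Hydroperoxide was read by Fe-XO absorbance ratio 573/405 nm.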
Pol beta inh: inhibitors of human DNA polymerase beta; Pol beta primer extension/strand displacement, fluorescence kinetic; Potency, µM (series often up to 114 µM), inactives show top-dose activity change, negative = inhibition, usual class: inhibitors; hit rate 1.3% among 340,000; AID 485314; also: potency is read from the fitted curve at half-maximal effect; % is scaled to controls: 0 for no effect and ±100 for the full control effect
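Homogeneous kinetic assay of primer extension and strand displacement by 10 nM Pol beta, preincubated 15 min at room temperature with compound before 50 nM substrate (final) was added. Read at 0 and 10 min; four-parameter Hill fit.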
PI5P4K alpha inh: blocks human PI5P4K alpha kinase activity. PI5P4Kalpha enzyme, ADP-Glo luminescence, 60 min; stronger effect = lower value. max response, %. hit rate 1.2% among 330,000; active = max response of -50% or lower; inconclusive = between -30% and -50%; inactive = -30% or higher; also: value at the top dose of about 77 µM; % is scaled to controls: 0 for no effect and ±100 for the full control effect
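Quantitative HTS of the MLSMR library against PI5P4Kalpha with substrate. ATP added last at 5 microM final; room temperature, 60 minutes. Remaining ATP depleted, ADP converted and read as luminescence.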
Pol eta inh-1: DNA polymerase eta (human) inhibition | Potency, µM (doses to about 114 µM), inactives show at the top dose activity change, negative = inhibition, usual class: inhibitors | hit rate 1.2% among 390,000 | Q9Y253 | recombinant Pol eta, fluorescent DNA replication assay | AID 588591; also: potency is read from the fitted curve at half-maximal effect; % is scaled to controls: 0 for no effect and ±100 for the full control effect
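Fluorescent replication assay: 50 nM final substrate added after a 15 min room-temperature compound preincubation with 10 nM enzyme. Signal taken at 0 min and again at 10 min.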
Pol iota inh: blocks human DNA polymerase iota activity. Q9UNA4. Pol iota fluorescent replication assay, 10 min. Potency, µM (series often up to 115 µM), for the others: at the top dose activity, negative = inhibition, actives largely listed as inhibitors. hit rate 1% among 390,000; also: potency is read from the fitted curve at half-maximal effect
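Pol iota at 10 nM preincubated 15 min with compounds at room temperature; reaction started with fluorescent substrate, 50 nM final. Fluorescence read kinetically at 0 and 10 min; buffer-only wells as negative control.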
Pol kappa inh-1: blocks human DNA polymerase kappa activity; purified Pol kappa, fluorescent DNA synthesis assay, 10 min; Q9UBT6; Potency, µM (titrated, usually from 107 µM), without a hit: at the highest dose activity, negative = inhibition, actives largely listed as inhibitors; AID 588579; hit rate 0.53% among 400,000; also: potency is read from the fitted curve at half-maximal effect; % is scaled to controls: 0 for no effect and ±100 for the full control effect
Target sequence (Q9UBT6 whole entry, looked up): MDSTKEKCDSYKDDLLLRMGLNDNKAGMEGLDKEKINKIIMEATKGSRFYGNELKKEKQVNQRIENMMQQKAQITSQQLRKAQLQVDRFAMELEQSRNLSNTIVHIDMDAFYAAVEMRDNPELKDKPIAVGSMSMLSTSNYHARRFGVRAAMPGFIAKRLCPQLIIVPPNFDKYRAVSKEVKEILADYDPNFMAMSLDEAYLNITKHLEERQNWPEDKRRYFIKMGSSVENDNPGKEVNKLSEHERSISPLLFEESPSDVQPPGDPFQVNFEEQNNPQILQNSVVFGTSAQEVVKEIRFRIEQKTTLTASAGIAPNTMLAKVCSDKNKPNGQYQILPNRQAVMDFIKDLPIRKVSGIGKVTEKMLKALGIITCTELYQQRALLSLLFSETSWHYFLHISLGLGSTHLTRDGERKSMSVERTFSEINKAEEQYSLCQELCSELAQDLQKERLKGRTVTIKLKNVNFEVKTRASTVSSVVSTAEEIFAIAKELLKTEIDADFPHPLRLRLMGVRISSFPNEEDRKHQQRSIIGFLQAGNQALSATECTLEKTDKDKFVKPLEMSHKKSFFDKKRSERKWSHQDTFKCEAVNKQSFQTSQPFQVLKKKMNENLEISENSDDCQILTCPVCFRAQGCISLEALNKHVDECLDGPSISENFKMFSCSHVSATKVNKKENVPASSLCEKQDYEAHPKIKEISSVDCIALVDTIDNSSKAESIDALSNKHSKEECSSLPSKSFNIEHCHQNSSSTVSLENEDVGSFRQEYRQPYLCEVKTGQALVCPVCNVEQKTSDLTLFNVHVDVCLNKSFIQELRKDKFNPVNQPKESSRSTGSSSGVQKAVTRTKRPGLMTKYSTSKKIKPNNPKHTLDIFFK
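Kinetic fluorescence screen: compound preincubated 15 min RT with 10 nM enzyme; 50 nM substrate (final) initiates; reads at 0/10 min.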
PGK validate: TbPGK inhibition, hit validation; Potency, µM (highest dose often 57.5 µM), without a hit: at the top dose activity change, negative = inhibition, actives largely listed as inhibitors; hit rate 79% among 500; shares compounds with Pol kappa inh-1; TbPGK coupled GAPDH assay, Kinase-Glo luminescence; also: potency is read from the fitted curve at half-maximal effect; % is scaled to controls: 0 for no effect and ±100 for the full control effect; nearly all actives have a fitted effect of over 65% in size
Pol iota confirm: Human Pol iota inhibitor confirmatory assay. shares compounds with Pol kappa inh-1. Pol iota primer extension, TAMRA/BHQ fluorescence. Potency, µM, actives largely listed as inhibitors. hit rate 77% among 1,500. AID 720496; also: potency is read from the fitted curve at half-maximal effect
Pol kappa inh-2: confirmation of human DNA polymerase kappa inhibitors. shares compounds with Pol eta inh-1. purified Pol-kappa, fluorescent strand-displacement substrate. Potency, µM, most hits filed as inhibitors. hit rate 76% among 920. AID 720501; also: potency is read from the fitted curve at half-maximal effect
Pol eta inh-2: confirmation of human DNA polymerase eta inhibitors | Pol eta primer extension, TAMRA/BHQ fluorescence, 10 min | hit rate 64% among 2,600 | shares compounds with Pol eta inh-1 | Potency, µM, hits mostly inhibitors | AID 720502; also: potency is read from the fitted curve at half-maximal effect
* hit, by the source's call; i = inactive; ? = inconclusive; nt = no result shown; [ ] = dose if it differs, or a comment. Unless noted, calls follow the shape of the dose curve; as a rule, active = well fitted curve in the direction sought with a large enough effect; inconclusive = small, poorly fitted or top-dose-only effect, or another doubt; inactive = no such curve, though single readings can be large; an effect the other way counts as inactive or inconclusive.

SMILES	ALOX12 inh	Pol beta inh	PI5P4K alpha inh	Pol eta inh-1	Pol iota inh	Pol kappa inh-1	Pol iota confirm	others
Cc1ccc(-c2cc(C(=O)N/N=C/c3ccc([N+](=O)[O-])o3)c3ccccc3n2)o1	?	-9%	?	50µM*	?	?	?	Pol eta inh-2=30*
O=C(O)/C=C/c1ccc([N+](=O)[O-])o1	-24%	?	-11	20µM*	25µM*	?	30*	PGK validate=4.6µM*;Pol eta inh-2=24*
O=C(/C=C/c1ccco1)Nc1scc(-c2ccccc2)c1C(=O)O	?	-38%	?	20µM*	28µM*	79µM*	38*	Pol eta inh-2=27*
O=c1[nH]c(/C=C/c2cccc3ccccc23)nc2ccccc12	?	3%	-11	-14%	83%	-4%	nt
Cc1ccc(-c2nc3c(c(=O)[nH]c(=O)n3Cc3ccccc3)n2Cc2ccccc2)o1	?	4%	?	-18%	145%	-7%	nt
COc1cccc(NS(=O)(=O)c2ccc3[nH]cc(C(=O)N4CCCC4)c(=O)c3c2)c1	-12%	?	nt	-1%	-5%	-16%	nt
CC1=C(C(=O)Nc2ccccc2C)C(c2ccc[nH]2)n2ncnc2N1 (centres undefined)	-7%	40µM*	nt	8.9µM*	22µM*	32µM*	21*	Pol eta inh-2=30*
CC(NCc1cccc(C#N)c1)c1ccc(Cl)c(Cl)c1 (centres undefined)	-5%	nt	nt	nt	nt	nt	nt
Cn1c(=O)c2c(nc(Oc3ccc(F)cc3F)n2Cc2ccccc2F)n(C)c1=O	18%	nt	nt	nt	nt	nt	nt
C[C@H]1[C@@H]2[C@H]3OC(=O)[C@@H](C)[C@@H]3CC[C@@]2(C)CC[C@@H]1NC(=O)c1ccc(C#N)cc1	-24%[176 µM]	nt	nt	nt	nt	nt	nt
COc1cc(C=NNc2ccc(S(=O)(=O)Nc3ccccc3C(=O)O)cc2[N+](=O)[O-])ccc1O	?	nt	-69*	50µM*	?	-27%	75*	Pol eta inh-2=19*
O=C(N/N=C/c1ccc(F)cc1)c1cc(-c2ccco2)nc2ccccc12	?	3.5µM*	-111*	1.6µM*	7.9µM*	14µM*	7.5*	PGK validate=8.2µM*;Pol kappa inh-2=11*;Pol eta inh-2=21*
CCOc1ccc(NCc2cccn2-c2nnc(N3CCC(C(=O)NC4CCCC4)CC3)s2)cc1	-35%	nt	nt	nt	nt	nt	nt
Cc1ccc(NC(=O)Cn2c(-n3nc(C)cc3C)nc(-c3ccccc3)cc2=O)cc1	-5%	nt	nt	nt	nt	nt	nt
FC(F)(F)c1ccc(C(=NCc2ccccc2)c2ccc(C(F)(F)F)cc2)cc1	-59%	nt	nt	nt	nt	nt	nt
O=P(c1ccccc1)(c1ccccc1)c1cc(S(=O)(=O)O)ccc1O	3%	10µM*	-29	20µM*	25µM*	?	24*	Pol kappa inh-2=42*;Pol eta inh-2=60*
Cc1ccc(-n2cccc2/C=C2/C(=N)N3C(=NC2=O)SN=C3S(C)(=O)=O)cc1Cl	14µM*	28µM*	-74*	14µM*	22µM*	?	84*	Pol eta inh-2=?
COC(=O)c1ccc(CSc2nc3sc(C(=O)O)c(C)c3c(=O)[nH]2)cc1	19%	0%	-24	-10%	-16%	0%	nt
Cc1cc(C)c(Nc2cc(S(=O)(=O)O)c(N)c3c2C(=O)c2ccccc2C3=O)c(C)c1	?	20µM*	-61*	18µM*	?	?	nt	PGK validate=29µM*;Pol kappa inh-2=34*;Pol eta inh-2=?
Nc1c(/C=C2/C=CC(=O)C(O)=C2)c(=O)nc2sc(CC(=O)N3CCOCC3)nn12	-2%	nt	?	3.5µM*	8.9µM*	?	17*	PGK validate=9.2µM*;Pol eta inh-2=6*
COc1ccc(Cl)cc1C(=O)Nc1ccc(C(C)(C)C)cc1	-2%	nt	nt	nt	nt	nt	nt
Cc1ccc(C(C)NC(=O)NCCNc2ncccc2C#N)cc1 (centres undefined)	-24%	nt	nt	nt	nt	nt	nt
O=C(/C=C(\O)c1ccccc1)C(=O)NNC(=O)c1ccccc1	3%	-2%	1	-25%	25%	3%	nt
C=CCOC(=O)c1cc(-c2ccc(/C=C3\C(=O)NC(=O)C(C#N)=C3C)o2)ccc1Cl	7.1µM*	13µM*	-27	3.5µM*	?	28µM*	67*	Pol eta inh-2=30*
O=C(O)c1ccc(S(=O)(=O)c2ccccc2)cc1	-5%	-8%	nt	-7%	-2%	-18%	nt
SMILES	ALOX12 inh	Pol beta inh	PI5P4K alpha inh	Pol eta inh-1	Pol iota inh	Pol kappa inh-1	Pol iota confirm	others
CCOc1cc(/C=N/Nc2ccc(S(=O)(=O)Nc3ccccc3C(=O)O)cc2[N+](=O)[O-])cc(Cl)c1O	35µM*	nt	-69*	25µM*	nt	nt	47*	Pol kappa inh-2=24*;Pol eta inh-2=67*
Cc1cccc(CN2CCCN(c3cccc(C(=O)N4CCN(c5ccccc5)CC4)c3)C2=O)c1	0%	nt	nt	nt	nt	nt	nt
CC(=O)c1c[nH]c2cc(F)ccc12	3%	nt	nt	nt	nt	nt	nt
CCSc1nnc(NC(=O)c2ccco2)s1	0%	2%	-12	-4%	10%	2%	nt
CCc1cc(C(=O)N=Nc2c(O)[nH]c3ccc([N+](=O)[O-])cc23)c2ccccc2n1	-15%	32µM*	-3	50µM*	?	?	?	Pol eta inh-2=76*
O=c1cc2c(=O)oc3cc(O)c(O)oc3c2c(O)c1O	-19%	0.35µM*	-75*	0.71µM*	1.1µM*	2.8µM*	1.1*	PGK validate=?;Pol kappa inh-2=0.95*;Pol eta inh-2=1.2*
CCN1CCc2c(sc3c2c(=O)n(-c2ccc(Cl)cc2)c(=O)n3CCN(C)C)C1	-12%	nt	nt	nt	nt	nt	nt
Cc1ccc(S(=O)(=O)N2CCCCC2)cc1C(=O)Nc1ccc(S(=O)(=O)Nc2ncccn2)cc1	-2%	?	?	14µM*	40µM*	79µM*	42*	Pol eta inh-2=30*
CCCc1c(C)[nH]c2ccc(C(=O)O)cc2c1=S	2%	?	?	3.2µM*	6.3µM*	32µM*	17*	Pol eta inh-2=5.4*
CC(C)N1CCC(Nc2nc(-c3cccnc3)nc3ccccc23)CC1	-1%	nt	nt	nt	nt	nt	nt
CN(Cc1cccs1)C(=O)CCc1ccccc1	-17%	nt	nt	nt	nt	nt	nt

From PubChem BioAssay
